Screens from PubChem BioAssay.
TMEM16A inh = inhibitors of mouse TMEM16A calcium-activated chloride channel; actives 1.2% (n = 310,000); AID 588511; HEK293 TMEM16A/YFP iodide influx fluorescence, ionomycin; normalized B-score (activity score, 25-100; higher = stronger inhibition) at 10 µM;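 active means ratio plate-corrected score three or more library SD toward inhibition, starting fluorescence score within five deviations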;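 further: score derived from kinetic fluorescence span divided by baseline fluorescence per well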
NOD2-RIPK2 inh = inhibitors of human NOD2-RIPK2 interaction; CHO BLA complementation NOD2-RIPK2, CCF4 ratio; actives 0.38% (n = 360,000); inhibition, % at 4.98 µM; in the data active means inhibition above about 21%
TLR4-MyD88 BLA = TLR4-MyD88 interaction inhibition in cells. HeLa CL3-4 TLR4/MyD88 BLA complementation, FRET ratio. AID 861. actives 0.18% (n = 200,000). inhibition, % at 8.4 µM; in the data active means inhibition above about 25%
ANO1 activ = mouse TMEM16A channel activation, primary screen; Q8BHY3; B-score at 10 µM; HEK293 TMEM16A/YFP-H148Q/I152L, iodide quench fluorescence; stronger effect = lower value; actives 0.3% (n = 340,000); AID 623877;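 active means fluorescence-ratio B-score plate-corrected deviation score at least 3 library SD below zero, with starting fluorescence score within 5 deviations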;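 further: channel opened by trigger with iodide after compound preincubation; score built on the fluorescence ratio of max minus min over baseline; more negative score means more quench and so TMEM16A activation or potentiation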
HTR2A ag = agonists of mouse serotonin 5-HT2A receptor (HTR2A) | CHO-K1 mHTR2A beta-arrestin complementation, luminescence; percent of 30 µM serotonin response | activation, % at 7.6 µM | actives 0.66% (n = 360,000) | AID 624169;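 active means activation above a run cutoff, the mean activation of all tested compounds plus 3 SD, cut at about 14% in these data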
TLR9-MyD88 inh = inhibitors of human TLR9-MyD88 binding | Q9NR96+Q99836 | CHO BLA complementation TLR9-MyD88, CCF4 FRET ratio | inhibition, % at 4.98 µM | actives 0.21% (n = 340,000);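 active means inhibition above the mean over all tested compounds plus 3 SD, cut at about 21% in these data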
OPRM1 ag = OPRM1 agonism in mouse HTR2A counterscreen; U2OS OPRM1 beta-arrestin PathHunter, luminescence; DMSO 0%, DAMGO 9.3 µM 100%; shares compounds with HTR2A ag; activation, % at 9.3 µM; actives 5.3% (n = 2,300);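 active means mean activation above the mean of DMSO-only wells plus 3 SD, cut at about 0.5% in these data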
Target sequence (P35372 whole entry, looked up): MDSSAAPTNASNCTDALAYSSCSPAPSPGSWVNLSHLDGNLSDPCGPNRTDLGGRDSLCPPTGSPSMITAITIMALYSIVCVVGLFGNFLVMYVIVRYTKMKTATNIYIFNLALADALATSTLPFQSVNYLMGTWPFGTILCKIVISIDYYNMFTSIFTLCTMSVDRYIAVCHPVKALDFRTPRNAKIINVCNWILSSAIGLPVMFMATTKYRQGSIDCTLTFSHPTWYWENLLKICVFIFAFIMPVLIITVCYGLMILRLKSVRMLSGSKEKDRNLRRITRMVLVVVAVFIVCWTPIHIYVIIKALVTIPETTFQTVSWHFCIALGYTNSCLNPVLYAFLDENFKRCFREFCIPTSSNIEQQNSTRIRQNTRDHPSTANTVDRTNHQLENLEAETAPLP
m5-HT2A ag conf = mouse HTR2A agonism confirmed | shares compounds with HTR2A ag | CHO-K1 PathHunter beta-arrestin recruitment, luminescence; DMSO 0%, 30 µM serotonin 100% | activation, % at 7.6 µM | actives 19% (n = 2,300);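 active means mean activation across triplicates above the hit threshold derived in the original primary screen, cut at about 15% in these data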
Hits are given with their value. Hits are enriched below; roughly 2.4% of the tested compounds scored in any of these assays.

Results for O=C(CN(C(=O)c1csnn1)c1ccc2c(c1)OCCO2)NCc1ccccc1 ?
TMEM16A inh: inactive; NOD2-RIPK2 inh: inactive; ANO1 activ: inactive; HTR2A ag: 15; TLR9-MyD88 inh: inactive; OPRM1 ag: inactive; m5-HT2A ag conf: inactive

What do the screens show for `COCCN(C(=O)CSc1nnc(-c2ccccc2F)n1N)c1c(N)n(Cc2ccccc2)c(=O)[nH]c1=O`?
TMEM16A inh: inactive; NOD2-RIPK2 inh: inactive; ANO1 activ: inactive; HTR2A ag: inactive; TLR9-MyD88 inh: inactive

Results for CCCNC(=O)C1(C)CCCN(C(=O)c2ccccc2F)C1 (configuration not stated) ?
NOD2-RIPK2 inh: inactive; HTR2A ag: 17; OPRM1 ag: inactive; m5-HT2A ag conf: inactive

Results for COC(=O)Cc1c(C)nc2nc(NCc3cccc([N+](=O)[O-])c3)[nH]n2c1=O ?
TMEM16A inh: inactive; NOD2-RIPK2 inh: inactive; TLR4-MyD88 BLA: inactive; ANO1 activ: inactive; HTR2A ag: inactive; TLR9-MyD88 inh: inactive

How did CCS(=O)(=O)c1ccc(Sc2nncn2C)c([N+](=O)[O-])c1 do in these assays?
TMEM16A inh: inactive; NOD2-RIPK2 inh: inactive; TLR4-MyD88 BLA: inactive; ANO1 activ: inactive; HTR2A ag: 15; TLR9-MyD88 inh: inactive; OPRM1 ag: inactive; m5-HT2A ag conf: inactive

What do the screens show for `CC1CC2=C(NC(=S)NC2c2cccc(F)c2)/C(=C/c2cccc(F)c2)C1` (configuration not stated)?
NOD2-RIPK2 inh: inactive; TLR4-MyD88 BLA: inactive; ANO1 activ: inactive; HTR2A ag: inactive; TLR9-MyD88 inh: inactive

What do the screens show for `O=C(Nc1ccccc1)C(=O)Nc1cccnc1`?
TMEM16A inh: inactive; NOD2-RIPK2 inh: inactive; ANO1 activ: inactive; HTR2A ag: 22; TLR9-MyD88 inh: inactive; OPRM1 ag: inactive; m5-HT2A ag conf: inactive

What do the screens show for `O=C(O)c1cccc2c1C(=O)c1ccccc1C2=O`?
TMEM16A inh: inactive; NOD2-RIPK2 inh: inactive; TLR4-MyD88 BLA: inactive; ANO1 activ: inactive; HTR2A ag: inactive; TLR9-MyD88 inh: inactive

How did CCCS(=O)(=O)NC(=O)C1(C)CCN(C(=O)C2(c3ccc(Cl)cc3)CCCC2)C1 (configuration not stated) do in these assays?
NOD2-RIPK2 inh: inactive; HTR2A ag: 16; OPRM1 ag: inactive; m5-HT2A ag conf: inactive

Results for O=C(COC(=O)c1cccnc1Cl)Nc1ccc(N2CCOCC2)cc1 ?
NOD2-RIPK2 inh: inactive; HTR2A ag: inactive; TLR9-MyD88 inh: inactive

How did Nc1nc2c(s1)CCCCCCCCCC2 do in these assays?
TMEM16A inh: inactive; NOD2-RIPK2 inh: inactive; ANO1 activ: inactive; HTR2A ag: inactive

Results for CCN(C(=O)CSc1n[nH]c(N)n1)C1CCCCC1 ?
NOD2-RIPK2 inh: inactive; ANO1 activ: inactive; HTR2A ag: 17; TLR9-MyD88 inh: inactive; OPRM1 ag: inactive; m5-HT2A ag conf: inactive

Results for Cc1ccc(N(CC(=O)N2CCN(c3ccc(F)cc3)CC2)S(=O)(=O)c2c(C)nn(C)c2C)cc1 ?
TMEM16A inh: inactive; NOD2-RIPK2 inh: inactive; TLR4-MyD88 BLA: inactive; ANO1 activ: inactive; HTR2A ag: inactive; TLR9-MyD88 inh: inactive

Results for CCNc1nc(NC(C)(C)C)nc(SC(C(C)=O)C(C)=O)n1 ?
TMEM16A inh: inactive; NOD2-RIPK2 inh: inactive; TLR4-MyD88 BLA: inactive; ANO1 activ: inactive; HTR2A ag: inactive; TLR9-MyD88 inh: inactive

How did CCOc1ccc(CNC(=O)CS(=O)(=O)Cc2nc(-c3ccc(OC)cc3)oc2C)cc1 do in these assays?
TMEM16A inh: inactive; NOD2-RIPK2 inh: inactive; ANO1 activ: inactive; HTR2A ag: 20; TLR9-MyD88 inh: inactive; OPRM1 ag: inactive; m5-HT2A ag conf: inactive

How did CCc1ccc(CN(C(=O)c2oc3ccccc3c2C)C2CCS(=O)(=O)C2)cc1 (configuration not stated) do in these assays?
TMEM16A inh: inactive; NOD2-RIPK2 inh: inactive; ANO1 activ: inactive; HTR2A ag: 15; TLR9-MyD88 inh: inactive; OPRM1 ag: inactive; m5-HT2A ag conf: inactive

Results for Cc1ccc(S(=O)(=O)NC(=O)NCc2ccccn2)cc1 ?
TMEM16A inh: inactive; NOD2-RIPK2 inh: inactive; TLR4-MyD88 BLA: inactive; ANO1 activ: inactive; HTR2A ag: 14; TLR9-MyD88 inh: inactive; OPRM1 ag: inactive; m5-HT2A ag conf: inactive

What do the screens show for `O=C(O)c1ccc(/C=N/Nc2ccc(C(F)(F)F)cn2)cc1`?
NOD2-RIPK2 inh: inactive; TLR4-MyD88 BLA: inactive; ANO1 activ: inactive; HTR2A ag: 17.8; TLR9-MyD88 inh: inactive; OPRM1 ag: inactive; m5-HT2A ag conf: inactive

What do the screens show for `Cn1nnnc1SCC(=O)N1c2ccccc2Sc2ccccc21`?
TMEM16A inh: inactive; NOD2-RIPK2 inh: inactive; TLR4-MyD88 BLA: inactive; ANO1 activ: inactive; HTR2A ag: 38.5; TLR9-MyD88 inh: inactive; OPRM1 ag: inactive; m5-HT2A ag conf: inactive

Results for CC(=O)Nc1ccc(S(=O)(=O)NCCC(=O)N2CCN(C(c3ccccc3)c3ccccc3)CC2)cc1 ?
TMEM16A inh: inactive; NOD2-RIPK2 inh: inactive; ANO1 activ: inactive; HTR2A ag: 16; TLR9-MyD88 inh: inactive; OPRM1 ag: inactive; m5-HT2A ag conf: inactive

How did Cc1nc(SCC(=O)Nc2nccs2)c(C#N)c(C)c1C do in these assays?
NOD2-RIPK2 inh: inactive; ANO1 activ: inactive; HTR2A ag: inactive; TLR9-MyD88 inh: inactive

What do the screens show for `COc1ccccc1CNC(=O)COC(=O)C1CCN(S(=O)(=O)c2ccc(C)c(C)c2)CC1`?
TMEM16A inh: inactive; NOD2-RIPK2 inh: inactive; ANO1 activ: inactive; HTR2A ag: inactive; TLR9-MyD88 inh: inactive

Results for Cc1ccc(C(=O)C(OC(=O)c2c(C)cc(=O)oc2C)c2ccccc2)cc1 (configuration not stated) ?
TMEM16A inh: inactive; NOD2-RIPK2 inh: inactive; TLR4-MyD88 BLA: inactive; ANO1 activ: inactive; HTR2A ag: inactive; TLR9-MyD88 inh: inactive
